Experimental data published in PubChem BioAssay AID488969 (Vanderbilt High Throughput Screening Facility, 2010).
The full ranking holds about 110,000 compounds; the median of “z-score” is about -0.1, and the highest 2% start at about 2. The list comes from a sample in which the highest values are over-represented; it also holds similar structures and randomly drawn compounds. The source made the active and inactive calls.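 The calls were made as follows: active = z-score in the third read window above 3 or below -3; inactive = the rest.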

Biological target: Metabotropic glutamate receptor 8 (Rattus norvegicus) (UniProt P70579)
Sequence (P70579 whole entry, looked up): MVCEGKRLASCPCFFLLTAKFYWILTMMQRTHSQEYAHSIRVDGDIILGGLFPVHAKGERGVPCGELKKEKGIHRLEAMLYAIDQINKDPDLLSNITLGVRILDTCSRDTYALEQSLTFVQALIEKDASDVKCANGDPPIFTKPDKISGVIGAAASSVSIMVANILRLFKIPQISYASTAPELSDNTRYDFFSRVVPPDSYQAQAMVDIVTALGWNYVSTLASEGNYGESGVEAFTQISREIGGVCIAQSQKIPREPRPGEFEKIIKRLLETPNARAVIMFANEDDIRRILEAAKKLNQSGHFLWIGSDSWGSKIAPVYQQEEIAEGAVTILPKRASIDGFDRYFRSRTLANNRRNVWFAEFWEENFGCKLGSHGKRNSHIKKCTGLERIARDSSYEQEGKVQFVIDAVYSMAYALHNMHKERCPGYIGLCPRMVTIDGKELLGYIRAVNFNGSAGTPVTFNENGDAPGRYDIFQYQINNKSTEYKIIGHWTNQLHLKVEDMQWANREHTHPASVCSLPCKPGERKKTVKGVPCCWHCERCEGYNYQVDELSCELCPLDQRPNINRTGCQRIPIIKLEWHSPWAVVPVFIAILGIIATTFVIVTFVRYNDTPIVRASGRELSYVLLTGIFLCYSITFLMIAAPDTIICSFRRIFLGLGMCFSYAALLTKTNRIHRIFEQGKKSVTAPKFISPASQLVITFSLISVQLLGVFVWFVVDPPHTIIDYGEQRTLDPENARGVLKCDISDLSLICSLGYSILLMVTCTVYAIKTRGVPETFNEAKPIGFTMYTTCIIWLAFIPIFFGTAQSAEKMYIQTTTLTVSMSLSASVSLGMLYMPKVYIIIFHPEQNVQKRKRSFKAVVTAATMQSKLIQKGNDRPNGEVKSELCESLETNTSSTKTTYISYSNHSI
Assay: mGluR8 Gi/Go-coupled signaling modulation – cell-based, rat, thallium flux, HTS, primary screen (AID 488969)
Settings: HEK293 rat mGluR8, GIRK (G protein-gated inwardly rectifying potassium channel) thallium flux, FluoZin2; at 10 µM; stronger effect = higher value; submaximal glutamate (EC20) added with thallium

In order of falling z-score:
1. C=CCn1c(SCc2c(C)noc2C)nc2sc3c(c2c1=O)CCC(C)C3 (stereo not given)  2.65
2. Cc1onc(-c2ccccc2Cl)c1C(=O)NC(=S)NCCc1ccccc1  2.63
3. Cc1ccccc1C(=O)Nc1nc(=S)ss1  2.56
4. COc1ccc(Nc2ccc(S(=O)(=O)N3CCCCC3)cc2[N+](=O)[O-])cc1OC  2.43
5. O=C(Cn1nnc(-c2ccccc2F)n1)Nc1ccc2c(c1)OCO2  2.41
6. Cc1sc(NC(=O)c2sc3nc4c(C)cccc4cc3c2N)c(C#N)c1C  2.37
7. O=C(Cn1nnc(-c2ccccc2F)n1)Nc1cccc2ncccc12  2.27
8. COc1cc(OC)cc(C(=O)NC(=S)NNC(=O)Cc2cccs2)c1  2.21
9. CC(C)n1c(CCC(=O)O)ccc1-c1ccccc1  2.11
10. COc1cc(OC)cc(C(=O)NC(=S)NCCc2ccccc2)c1  2.08
11. Cn1nc(CC(=O)Nc2cccc3ncccc23)c2ccccc2c1=O  2.01
12. CCCn1nnnc1NCc1cccn1C  1.98
13. O=C(NC(=S)NCCc1ccccc1)c1ccccc1  1.9
14. O=C(CNC(=S)NC(=O)c1ccc(Cl)cc1)c1ccccc1  1.87
15. CCOC(=O)CNC(=O)CSc1nc2ncc(Br)cc2[nH]1  0.941
16. c1cc(-c2nnc3n2CCCCC3)ccn1  0.91
17. COc1ccc(C(=O)NC(=S)NNC(=O)Cc2cccs2)cc1  0.741
18. COC(=O)c1nn(Cc2ccccc2)c(=O)c2ccccc12  0.721
19. O=C(Cc1cccs1)NNC(=S)NC(=O)c1ccccc1  0.646
20. CC(=O)C1=C(c2ccccc2)NC(=S)NC1c1cc(Cl)c(OC(C)C)c(Cl)c1 (stereo not given)  0.616
21. COc1ccc(Nc2ccc(S(=O)(=O)N3CCCCCC3)cc2[N+](=O)[O-])cc1  0.571
22. COc1ccc(Nc2ccc(S(=O)(=O)N3CCCCC3)cc2[N+](=O)[O-])cc1Cl  0.547
23. COc1ccc(C(=O)N(NC(=O)Oc2ccccc2)C(C)(C)C)cc1  0.485
24. CC(=O)Nc1nc(=S)ss1  0.468
25. O=c1[nH]c2ccc(Cl)cc2c(-c2ccccc2)c1N1CCN(CCO)CC1  0.464
26. O=C(Cn1nnc(-c2ccccc2NC(=O)c2ccccc2)n1)Nc1ccc2c(c1)OCCO2  0.418
27. Cc1onc(-c2ccccc2Cl)c1C(=O)NCc1ccccc1  0.341
28. Cc1ccccc1NC(=O)CSc1nc(COc2ccccc2)nc2ccccc12  0.264
29. COc1ccc(CCNC(=S)NC(=O)c2ccccc2)cc1OC  0.202
30. COc1ccc(NC(=O)Cn2nnc(-c3ccccc3F)n2)cc1Cl  0.202
31. O=C(Cn1nnc(-c2ccccc2)n1)Nc1ccc2c(c1)OCO2  0.199
32. CCC(C)(C)NC(=O)CN(Cc1cccs1)C(=O)CNS(=O)(=O)c1ccc(C)cc1  0.191
33. O=C(CN1C(=O)NC2(CCCC2)C1=O)Nc1ccc(F)cc1  0.19
34. CC(C)(Oc1ccc(Cl)cc1)C(=O)NCc1ccncc1  0.181
35. Cc1scc(C(=O)N/N=C/c2ccc(OC(C)C)cc2)c1C  0.164
36. Cc1cc2ccccc2n2c(SCC(=O)N3CCc4ccccc4C3)nnc12  0.115
37. Clc1ccc(-c2nnc3n2CCCS3)cc1  0.105
38. COc1ccc(CCNC(=O)c2c(-c3ccccc3Cl)noc2C)cc1  0.099
39. O=C(NS(=O)(=O)c1ccccc1)c1ccccc1O  0.0922
40. O=C(CNC(=S)NC(=O)c1ccccc1)c1ccccc1  0.079
41. CC(CC(=O)Nc1ccncc1)c1ccccc1 (stereo not given)  0.044
42. COc1cc2cc3c(N)c(C(=O)Nc4sc(C)c(C)c4C#N)sc3nc2cc1OC  0.0438
43. O=C(O)CCC(=O)Nc1ccc(N2CCCCC2)c(C(=O)O)c1  0.0405
44. CC(NC(=O)COc1ccc(/C=N/NC(=O)C(=O)Nc2ccccc2Br)cc1)c1ccccc1 (stereo not given)  0.00853
45. COc1ccc(S(=O)(=O)CCC(=O)NCCc2cccc(C)c2)cc1  0.00176
46. Cc1cc(Cl)ccc1NC(=S)NCc1ccccc1Cl  0.000558
47. O=C(Nc1ccc(F)cc1)c1ccccc1  -0.000317
48. Cc1ccc(-c2ccc(CCC(=O)O)n2C(C)C)cc1  -0.00219
49. Cc1ccc(C(=O)NC(=S)NCC(=O)c2ccccc2)cc1  -0.021
50. CC1(C)CC(CC(=O)Nc2ccccc2[N+](=O)[O-])C(=O)O1 (stereo not given)  -0.0252
51. Cc1cc(C)c(Cn2cnc(-c3ccc([N+](=O)[O-])cc3)c2)c(C)c1  -0.0263
52. CC(C)(C)C(=O)NC(=S)NCCc1ccccc1  -0.0291
53. Cc1ccccc1C(=O)Nc1nncs1  -0.0319
54. O=C(Nc1ccc(F)cc1F)c1ccco1  -0.0416
55. CCOc1ccc(C(=O)CC(=O)C(=O)NCCc2ccc(OC)c(OC)c2)cc1  -0.0424
56. O=C(CCSCc1ccc(Cl)cc1)NCCc1ccccc1  -0.0466
57. CC(=O)Nc1ccc(N2CCCCC2)c(C(=O)Nc2cccc(C)c2)c1  -0.0504
58. Cc1ccc(C(=O)N/C(=C/c2cccc([N+](=O)[O-])c2)C(=O)NC(C)C)cc1  -0.0623
59. Cc1ccc(S(=O)(=O)N2CCN(c3ccc(C(F)(F)F)cc3[N+](=O)[O-])CC2)cc1  -0.0811
60. C=CCn1c(SCc2c(C)noc2C)nc2sc3c(c2c1=O)CCCC3  -0.0819
61. CCCn1nnc(NC(=O)c2ccc(Cl)cc2Cl)n1  -0.0896
62. Cc1ccc(F)cc1NC(=O)Cc1nn(C)c(=O)c2ccccc12  -0.0938
63. Cc1ccccc1C(=O)NC(=S)NCC(=O)c1ccccc1  -0.0957
64. COc1ccc(-c2ccc(CCC(=O)O)n2C(C)C)cc1  -0.109
65. COC(=O)c1cn(-c2ccccc2)c(C)c1C(=O)OC  -0.11
66. O=C(Nc1ccc2nc3ccccc3nc2c1)c1ccccc1  -0.114
67. CCOC(=O)c1ccc(NC(=O)Cn2nnc(-c3ccccc3F)n2)cc1  -0.121
68. O=C(CN(C(=O)c1cccc([N+](=O)[O-])c1)C1CCCCC1)Nc1ccc(Cl)c([N+](=O)[O-])c1  -0.137
69. O=C(Cn1nnc(-c2ccccc2F)n1)NCCc1ccccc1  -0.146
70. Cc1ccc(S(=O)(=O)NCCCCC(NC(=O)OC(C)(C)C)C(=O)O)cc1 (stereo not given) (tested in a mixture with another compound)  -0.148
71. CC(=O)C1=C(O)C(=O)N(c2cccc(C(=O)O)c2)C1c1ccc(F)cc1 (stereo not given)  -0.153
72. CCOc1nc(-c2ccc(C)cc2)ccc1-c1noc(COC)n1  -0.156
73. CCc1ccc(/C=N/NC(=O)C(=O)NCCCN2CCOCC2)cc1  -0.174
74. O=C(NCCc1ccccc1)c1ccco1  -0.2
75. CCCn1nnnc1NCc1ccc(N2CCCC2)cc1  -0.208
76. CC(=O)c1ccc(N2Cc3ccccc3/C2=N\C(=O)Nc2ccccc2)cc1  -0.211
77. CCOc1nc(N(C)C)nc(-n2nnc(C(C)=O)c2C)n1  -0.22
78. CC(=O)O/N=C(/c1nonc1N)N1CCN(c2ccc([N+](=O)[O-])cc2Cl)CC1  -0.222
79. COCc1cc(C)nc(Nc2ccc(C)cc2C)c1C#N  -0.225
80. CC1SCC(=O)N(CC(=O)NCc2ccccc2)C1=O (stereo not given)  -0.233
81. C=CCn1c(SCc2c(C)noc2C)nc2sc3c(c2c1=O)CCCCC3  -0.236
82. O=C(/N=C1/c2ccccc2CN1c1ccccc1)Nc1ccccc1  -0.236
83. CNC(=S)N1CCN(C(=O)C2CCCO2)CC1 (stereo not given)  -0.25
84. Cc1[nH]c(=O)[nH]c(=O)c1NC(=O)c1sc2nc3c(C)cccc3cc2c1N  -0.256
85. CCOC(=O)c1c(NC(=O)c2cccs2)sc(CC)c1-c1cccs1  -0.275
86. Cc1ccc2c(CC(=O)NNC(=O)c3ccccc3)coc2c1  -0.29
87. CC(C)C(=O)Nc1cccc(NC(=O)c2ccc(Cl)cc2Cl)c1  -0.304
88. CCN(CC)c1ccc(NC(=O)/C=C\c2ccccc2Cl)cc1  -0.341
89. O=C(N/N=C/c1ccccc1Cl)c1cccc(F)c1  -0.342
90. CC(C)C(=O)NC(=S)NCC(=O)c1ccccc1  -0.37
91. Cc1cc(N2C(=O)C3C4c5ccccc5C(c5ccccc54)C3C2=O)no1 (stereo not given)  -0.47
92. O=C(N/N=C/c1c(Cl)cccc1Cl)c1ccc(F)cc1  -0.476
93. CCC(C)Nc1nc(CN2CCOCC2)nc2sc3c(c12)CCC3 (stereo not given)  -0.57
94. O=C(C(=O)N1CCc2ccccc2C1)c1cn(CC(=O)N2CCCCC2)c2ccccc12  -0.582
95. O=C(Nc1nc(=S)ss1)c1c(F)cccc1F  -0.588
96. COc1ccccc1NC(=O)Cc1nn(C)c(=O)c2ccccc12  -0.677
97. CCn1nc(C(=O)OCC(=O)c2ccc3c(c2)OCCO3)c2ccccc2c1=O  -0.721
98. COc1ccc(OC)c(-c2cc(C(F)(F)F)c3c(n2)sc2c(O)cc(=O)[nH]c23)c1  -0.747
99. CCCC(=O)Nc1ccccc1-c1nnn(CC(=O)Nc2ccc(OCC)cc2)n1  -0.817
100. CCCNc1c(N)c(=O)oc2ccccc12  -1.25
101. O=C(NC(=S)N(CCc1ccccc1)CCc1ccccc1)c1ccco1  -1.87
102. CCCCn1nnnc1NCc1cccs1  -1.89
103. O=c1cc(O)c2sc3nc(-c4ccccc4)cc(C(F)(F)F)c3c2[nH]1  -1.89

With `O=C(CNC(=S)NC(=O)c1cccs1)c1ccccc1` the z-score was 6.19 (active).
With `Cc1ccccc1C(=O)NC(=S)NCCc1ccccc1` the z-score was 6.68 (active).
`O=C(CNC(=S)NC(=O)c1ccco1)c1ccccc1` was tested, and the z-score was 6.42 (active).
For `COc1ccc(C(=O)CC(=O)C(=O)NCCc2cccc(C)c2)cc1`, the z-score was 3.99 (active).
For `O=C(NC(=S)NCCc1ccccc1)c1ccco1`, the z-score was 13 (active).
`O=C(Nc1ccc2[nH]c(=S)sc2c1)c1ccccc1` was tested, and the z-score was 11.9 (active).
For `O=C(Nc1nc(=S)ss1)c1ccc(Cl)cc1Cl`, the z-score was 4.46 (active).
In the case of `O=C(N/N=C/c1c(Cl)cccc1Cl)c1cccc(F)c1`, the z-score is reported as 3.05 (active).
With `CC(=O)CN1Cc2ccccc2/C1=N\C(=O)Nc1ccccc1` the z-score was 3.19 (active).
`CCOc1ccc(NC(=O)Cn2nnc(-c3ccccc3F)n2)cc1` was tested, and the z-score was 3.4 (active).
In the case of `Cc1ccc(NC(=O)c2cc(NC(=O)CCC(=O)O)ccc2N2CCCCC2)cc1`, the z-score is reported as 4.06 (active).
With `COc1ccc(-c2cc(C(F)(F)F)c3c(n2)sc2c(O)cc(=O)[nH]c23)c(OC)c1` the z-score was 5.32 (active).
